Where two headings read alike, the source gives them in different places. Out of some 13,000 compounds screened, about 3,200 (25%) showed an effect of 50% or more. Some of the results follow.
Tested on: P. falciparum stage V gametocytes
Design: BacTiter-Glo ATP luminescence viability of purified stage V gametocytes in 384-well plates, per cent inhibition versus DMSO
Conditions: 48 h, 5 µM, inhibitor

CSc1ccc(NC(=O)Nc2cc(C)nc3ccccc23)cc1Br [TCMDC-139874]
% Inhibition: -51.95%

CCNc1cc(C(=O)N[C@@H](Cc2ccccc2)[C@H](O)CNC2(C(C)C)CCC2)cc(N2CCCCS2(=O)=O)c1 [TCMDC-135375]
% Inhibition: 21.07%

O=C(NC1CC1)c1cnc(N2CCCC(c3ccccc3)C2)c(Cl)c1 (stereo not shown) [TCMDC-134608]
% Inhibition: 7.948%

COc1cc(CCOc2c(C)nc(N)nc2N)cc(OC)c1OC [TCMDC-131360]
% Inhibition: -25.98%

COc1ccc2nc(C)cc(NN=Cc3ccc(F)cc3)c2c1 [TCMDC-123973]
% Inhibition: 111.2%

O=C(Nc1ccc(-c2nc3ccccc3[nH]2)cc1)C1CCN(Cc2cccc(F)c2F)CC1 [TCMDC-124682]
% Inhibition: -38.06%

O=c1cc(NCCCNCc2sc(Br)c(Br)c2Br)[nH]c2ccccc12 [TCMDC-139647]
% Inhibition: -5.668%

CN(C)CCN(Cc1ccc(-c2ccc(CNCCc3ccccc3)cc2)nc1)C(=O)CCC1CCCC1 [TCMDC-141402]
% Inhibition: 63.7%

O=C(NCc1cccc(CN2CCOCC2)c1)c1cc(Br)cc(N2CCN(c3ccncc3)CC2)c1 [TCMDC-135152]
% Inhibition: 69.44%

CCC(CC)n1cc2c(ccc3nc(N)nc(N)c32)n1 [TCMDC-138019]
% Inhibition: -28.37%

CCc1c(C(=O)NC2CCC(N3CCC(c4ccccc4C)CC3)CC2)[nH]c2ccc(OC)cc12 (stereo not drawn) [TCMDC-133531]
% Inhibition: -38.07%

CSC1=NC2(CC(c3cccc(C)c3)c3cc(Cl)c(O)cc3O2)CC(C)(C)N1 (stereo not drawn) [TCMDC-125563]
% Inhibition: 19.29%

COc1cc2c(cc1N(C(C)C)S(=O)(=O)c1sc3ccc(Cl)cc3c1C)CCNCC2 [TCMDC-141465]
% Inhibition: 91.42%

COc1ccc2nccc(N3CCCN(CCNS(=O)(=O)c4ccc5c(c4)NC(=O)CS5)CC3)c2n1 [TCMDC-134651]
% Inhibition: 20.86%

CCCCCCc1cc(O)c2c3c(c(=O)oc2c1)CCN(C)C3 [TCMDC-124193]
% Inhibition: 9.848%

COc1cc(COc2c(C)nc(N)nc2N)cc(OC)c1OC [TCMDC-131346]
% Inhibition: 7.837%

Cc1ccc2nc(C)n(C3CCN(C(=O)Cc4ccccc4C)CC3)c2c1 [TCMDC-124795]
% Inhibition: 76.45%

CN(C)c1ccc(-c2ccc(C(=O)NC3CCN(Cc4ccc(C(C)(C)C)cc4)CC3)s2)cc1 [TCMDC-134354]
% Inhibition: -40.81%

N#Cc1cccc(CNC(=O)c2cccc(Nc3ccnc4ccc(F)cc34)c2)c1 [TCMDC-136309]
% Inhibition: 21.53%

COc1ccc2c(ccc3c2ncc2c(=O)n(-c4ccccc4)[nH]c23)c1 [TCMDC-142015]
% Inhibition: 8.903%

O=C(Nc1ccccc1)N1CCOC(CCN2CCC(F)(F)CC2)(c2ccc(Cl)c(Cl)c2)C1 (stereo not shown) [TCMDC-135565]
% Inhibition: -12.88%

N#Cc1ccc(-c2ccc(OCC(O)CN3CCCN(Cc4cccc(O)c4Cl)CC3)cc2)cc1 (stereo not shown) [TCMDC-141431]
% Inhibition: -23.75%

CN(C)CCn1c(N)c(-c2nc3ccccc3s2)c2nc(C#N)c(C#N)nc21 [TCMDC-124439]
% Inhibition: -7.276%

CC(CCNc1c2ccccc2nc2ccccc12)N1CCN(C)CC1 (stereo not drawn) [TCMDC-138011]
% Inhibition: 98.03%

CCC(=O)N1CCc2cc(Br)cc(S(=O)(=O)N3CC(C)CC(C)C3)c21 (stereo not shown) [TCMDC-123873]
% Inhibition: -4.792%

CCn1c(-c2nonc2N)nc2cnc(Oc3cccc(NC(=O)c4ccc(OCCN5CCCC5)cc4)c3)cc21 [TCMDC-135776]
% Inhibition: 8.365%

O=C(/C=C/c1ccc(C(F)(F)F)cc1)NCCCCCN1CCN(C(=O)Nc2ccc(F)c(Cl)c2)CC1 [TCMDC-136096]
% Inhibition: 8.329%

C=CCOc1ccc(C2C(C(=O)OC)=C(C)NC3=C2C(=O)c2ccccc23)cc1OC (stereo not shown) [TCMDC-125383]
% Inhibition: -17.47%

Cc1cccc(CN2CCCN(Cc3ccc(C(=O)Nc4ccc(Cl)cc4)cc3)CC2)c1 [TCMDC-136407]
% Inhibition: 32.89%

Cc1cc(NCCC(=O)Nc2ccccc2)nc(NCCc2ccc(F)cc2)n1 [TCMDC-134783]
% Inhibition: 44.82%

Clc1ccc2c(NCCCCCCCCNc3ccnc4cc(Cl)ccc34)ccnc2c1 [TCMDC-137733]
% Inhibition: 25.46%

COc1ccc(Br)cc1/C=C/C(=O)Nc1cccc(C2CCN(C)CC2)c1 [TCMDC-133709]
% Inhibition: 17.69%

COc1cc(C)nc2ccc(NC(=O)c3ccc(C(=O)Nc4ccc5nc(C)cc(OC)c5c4)cc3)cc12 [TCMDC-139502]
% Inhibition: 14.93%

CCN(CC)CCNC(=O)c1ccc(NC(=O)c2cc3c(C)nn(-c4ccc(Cl)cc4)c3s2)cc1 [TCMDC-124020]
% Inhibition: 26.74%

CCNc1cc(C(=O)N[C@@H](Cc2ccccc2)[C@H](O)CNC2CCSCC2)cc(N2CCCC2=O)c1 [TCMDC-134686]
% Inhibition: 19.67%

Cc1cc(CNC(=O)c2ccc(-c3ccc(-c4nc5cc(C(F)(F)F)ccc5[nH]4)s3)cc2)on1 [TCMDC-132481]
% Inhibition: -11.54%

CC(C)c1ccc(C=CC(=O)NC2CCC(CN3CCC(c4c[nH]c5ccccc45)CC3)CC2)cc1 (stereo not drawn) [TCMDC-139936]
% Inhibition: 103.3%

C#CCOc1ccc(N2C(N)=NC(N)=NC2(C)C)cc1 [TCMDC-137471]
% Inhibition: 11.38%

CC(=NNC(=S)NC(c1ccccc1)c1ccccc1)c1ccccn1 [TCMDC-137894]
% Inhibition: -31.88%

O=C(Nc1nc2cc(S(=O)(=O)NCCc3ccc(F)cc3)ccc2n1CCCn1ccnc1)c1ccc(Cl)cc1 [TCMDC-141626]
% Inhibition: 16.98%

CC(C)(C)OC(=O)N1CCC(C2CCN(C(=O)OC(C)(C)C)CC2)CC1 [TCMDC-132002]
% Inhibition: 7.482%

Cc1ccccc1C1CCN(C2CCC(NC(=O)c3cc4cc(Cl)ccc4o3)CC2)CC1 (stereo not drawn) [TCMDC-134102]
% Inhibition: -69.82%

COc1ccc(CNC2CCN(C)CC2)cc1-c1ccc(S(=O)(=O)NCCN2CCCC2)s1 [TCMDC-132259]
% Inhibition: 103.7%

NC(=O)NC(=O)C=Cc1ccco1 [TCMDC-131644]
% Inhibition: -0.9845%

COc1ccccc1-n1c(-c2ccc3ccccc3c2)csc1=NC(=O)c1ccccc1 [TCMDC-125668]
% Inhibition: -1.763%

FC(F)(F)COc1ccc(CNCCCCCCNCc2ccc(OCC(F)(F)F)c3ccccc23)c2ccccc12 [TCMDC-137853]
% Inhibition: 131%

O=C(NCC1CCN(Cc2ccsc2)C1)c1cc(-c2cccc(C(F)(F)F)c2)cs1.O=C(O)C(F)(F)F (stereo not drawn) [TCMDC-134478]
% Inhibition: -49.55%

CN(C)c1ccc(-c2csc(C(=O)NCC3CCN(Cc4cccc(C(F)(F)F)c4)C3)c2)cc1 (stereo not shown) [TCMDC-134486]
% Inhibition: 49.29%

COc1cc(Cc2cnc(N)nc2N)cc(OCCNC(=O)OCc2ccccc2)c1OC [TCMDC-138056]
% Inhibition: -17.39%

Oc1cccc(-c2nc3cc(C4=NC5CCCCC5N4)ccc3[nH]2)c1 (stereo not shown) [TCMDC-137219]
% Inhibition (% Inhibition): -17.08%

O=C(NC1CCN(CC2(c3ccc(Cl)cc3)CCCCC2)CC1)c1ccn[nH]1 [TCMDC-124828]
% Inhibition: 65.33%

O=C(NCCCN1CCC(NC(=O)c2ccc(-c3cccnc3)cc2)CC1)c1ccc(Cl)c(Cl)c1 [TCMDC-133357]
% Inhibition: 16.57%

CCOc1ccc2ccccc2c1CNCCCCCCNCc1c(OCC)ccc2ccccc12 [TCMDC-137791]
% Inhibition: 117.2%

O=[N+]([O-])c1ccc(Oc2ccccc2CNCC2CCN(CC3CCCCC3)CC2)cc1 [TCMDC-141414]
% Inhibition: 46.86%

Cc1ccc(CNC(=O)[C@H](CC(C)C)Nc2cc(C)nc(Nc3ccccc3)n2)cc1 [TCMDC-134740]
% Inhibition: 5.216%

Cc1ccc(O)cc1Nc1ccnc2ccc(-c3cccc(CN(C)C)c3)cc12 [TCMDC-138481]
% Inhibition: 38.94%

C=C1C(C(=O)OCC)=CN(CC)c2cc(O[C@H]3CCN(C(=O)OC(C)(C)C)C3)ccc21 [TCMDC-135646]
% Inhibition: 47.67%

Cc1cc(NC(=O)NCCN2CCC(NC(=O)c3ccc(F)cc3)CC2)c2ccccc2n1 [TCMDC-136173]
% Inhibition: 91.01%

CN1CCN(C(C(=O)NCc2cc(Cl)cc(Cl)c2)c2ccccc2-c2ccsc2)CC1 (stereo not shown) [TCMDC-135388]
% Inhibition: 68.05%

CC(Nc1nncc(-c2cccc(F)c2)n1)c1ccc(F)cc1 (stereo not shown) [TCMDC-124683]
% Inhibition: -23.73%

Cc1cccc(Oc2cccc3[nH]nc(N)c23)c1 [TCMDC-131935]
% Inhibition: -73.01%

CCC[C@@H]([C@@H](CC1CCC(C)CC1)C(=O)N[C@@H](CCCCNC(=O)c1ccccn1)C(=O)Nc1nccs1)N(O)C=O (stereo partly drawn) [TCMDC-138151]
% Inhibition: 22.92%

CC(C)(C)c1ccc(S(=O)(=O)Nc2cc(Cl)ccc2Cn2ccc(N3CCNCC3)nc2=O)cc1 [TCMDC-132581]
% Inhibition: 5.996%

COc1ccc2ccccc2c1CCCCN1CCN(CC(c2ccc(F)cc2)N2CCN(C3CCCC3)CC2)CC1 (stereo not drawn) [TCMDC-135865]
% Inhibition: -18.03%

Cc1cccc(NC(=O)NC2CCN(CCCCCNC(=O)/C=C/c3ccc(Cl)c(Cl)c3)CC2)c1 [TCMDC-135702]
% Inhibition: -17.93%

Cn1c(Nc2cc(C(C)(C)C)on2)nc2cc(Nc3ccnc(Nc4ccc(CS(C)(=O)=O)cc4)n3)ccc21 [TCMDC-141890]
% Inhibition: 82.06%

CCCN(CCC)CC(O)COc1ccccc1C(=O)Nc1ccccc1 (stereo not drawn) [TCMDC-125708]
% Inhibition: -0.1626%

COc1ccc(CNC2CCN(C)CC2)cc1-c1ccc(S(=O)(=O)NCCc2ccccn2)c(C)c1 [TCMDC-132271]
% Inhibition: 72.47%

CCCCCCCN1CC[C@@H](CCCc2ccnc3ccc(OCCCCNC(N)=NO)cc23)[C@@H](CC)C1 [TCMDC-139839]
% Inhibition: 107.7%

Cc1cccc(CNc2nc(C)cc(N[C@@H](Cc3ccccc3)C(=O)NCc3cccc(F)c3)n2)c1 [TCMDC-134887]
% Inhibition: 21.53%
